From PubChem BioAssay
Hits are enriched below; roughly 6.8% of the tested compounds scored in any of these assays.
MCF10A rerep – A quantitative high throughput screen for small molecules that induce DNA re-replication in MCF 10a normal breast cells; MCF 10A DNA re-replication, Hoechst nuclear intensity, 48 h; Potency, µM (titrated, usually from 46.1 µM), inactives show top-dose activity, positive = re-replication, actives largely listed as activators; 350,000 tested, 2.9% active; AID 624296, 2012; note: % of control where 0% means no effect; nearly all actives have a fitted effect of over 50% in size
SW480 rereplic – A quantitative high throughput screen for small molecules that induce DNA re-replication in SW480 colon adenocarcinoma cells | SW480 DNA re-replication, Hoechst DNA content imaging, 48 h | Potency, µM (top dose mostly 46.1 µM), inactives show at the top dose re-replication activation, usual class: activators | 340,000 tested, 1.8% active | AID 624297, 2012; note: % of control where 0% means no effect; nearly all actives have a fitted effect of over 55% in size
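Hoechst fluorescence of nuclei (405 nm excitation, 500-530 nm emission) measured by plate-scanning imager after 48 hr compound exposure at 37 C; re-replication scored as increased number of nuclei with elevated intensity.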
KB-V1 MDR tox – qHTS assay for MDR1-selective chemotherapeutics: Primary screen using the drug-selected MDR subline cells KB-V1; AID 1347076, 2019; Potency, µM (titrated, usually from 46.1 µM), most hits filed as cytotoxic; 400,000 tested, 3.4% active; KB-V1 MDR cells viability, CellTiter-Glo, 72 h; note: % is set by controls: 0 for no effect and ±100 for the full control effect; nearly all actives have a fitted effect of over 60% in size
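In this primary screen, KB-V1 cells overexpressing P-gp are incubated with library compounds (lowest to highest concentration) for 72 h at 37 degrees C before a luminescent ATP viability read.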
KB-3-1 tox – qHTS assay for MDR1-selective chemotherapeutics: Primary screen using the parental adenocarcinoma cell KB-3-1. KB-3-1 viability, CellTiter-Glo ATP luminescence, 72 h. Potency, µM (doses to about 46.1 µM), usual class: cytotoxic. 400,000 tested, 1.4% active. AID 1347075, 2019; note: % is set by controls: 0 for no effect and ±100 for the full control effect; nearly all actives have a fitted effect of over 60% in size
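Cytotoxicity measured as CellTiter-Glo luminescence after 72 h at 37 C. Compound titrations were pinned onto drug-naive KB-3-1 parental adenocarcinoma cells grown in DMEM with 10% FBS, and normalized data fitted to concentration-response curves.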
PINK1 modulator – A Quantitative High throughput Screen to Identify Chemical Modulators of PINK1 Expression | PINK1 immunofluorescence, high-content cytometry, 24 h | Potency, µM (series often up to 76.6 µM), for inactives: at the highest dose activation (PINK1 increase), most hits filed as activators | 410,000 tested, 0.2% active; active = well fitted activation curve with a large enough effect; inconclusive = small, poorly fitted or top-dose-only effect; cell line not stated here; note: % of control where 0% means no effect; nearly all actives have a fitted effect of over 65% in size
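Decision-based qHTS: stable cells, 24 h exposure to five compound concentrations, CCCP as control. Fixed cells stained for PINK1 plus nuclear, mitochondrial and cell markers, cytometer read.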
PTAP TSG101 blk – qHTS Assay for Iinhibitors of HIV-1 Budding by Blocking the Interaction of PTAP/TSG101 | Fluorescence polarization, FITC-PTAP peptide / Tsg101 binding | Potency, µM (doses to about 115 µM), without a hit: top-dose activity change, negative = inhibition, actives largely listed as inhibitors | 340,000 tested, under 10 active; active = well fitted inhibition curve with a large enough effect in the main read-out, with a control signal flat, not every such curve was filed as active; inconclusive = small, poorly fitted or top-dose-only effect, or effect the other way, or a change in a side signal; inactive = no such curve, though single readings can be large or run the other way; note: % of control where 0% means no effect
Target sequence (Q99816 whole entry, looked up): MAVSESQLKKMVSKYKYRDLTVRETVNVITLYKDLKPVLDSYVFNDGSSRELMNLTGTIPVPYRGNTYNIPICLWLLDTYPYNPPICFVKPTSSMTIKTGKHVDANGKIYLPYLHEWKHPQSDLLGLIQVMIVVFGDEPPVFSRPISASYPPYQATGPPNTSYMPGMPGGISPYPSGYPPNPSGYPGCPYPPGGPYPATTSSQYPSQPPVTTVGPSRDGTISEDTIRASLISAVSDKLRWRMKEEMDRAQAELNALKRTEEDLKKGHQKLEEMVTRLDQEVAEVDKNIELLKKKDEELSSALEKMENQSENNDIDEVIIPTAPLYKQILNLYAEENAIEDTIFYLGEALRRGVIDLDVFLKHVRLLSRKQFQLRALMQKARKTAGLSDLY
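Steps: Tsg101 binding domain dispensed (10 uM final), compounds pinned in DMSO, FITC-labeled PTAP-motif peptide added (50 nM final); after 20 min binding at room temperature, polarization measured.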
The depositor's hits bear a star; i = inactive; ? = inconclusive; . = no result shown; [ ] = dose if it differs, or a comment. Unless noted, calls come from the whole dose curve; as a rule, active = well fitted curve in the direction sought with a large enough effect; inconclusive = small, poorly fitted or top-dose-only effect, or another doubt; inactive = no such curve, though single readings can be large; an effect the other way counts as inactive or inconclusive. Potency is the fitted concentration of half-maximal effect.

SMILES | MCF10A rerep | SW480 rereplic | KB-V1 MDR tox | KB-3-1 tox | PINK1 modulator | PTAP TSG101 blk
O=C(Nc1ccc(F)cc1)Nc1nnc(SCC(=O)N2CCCCC2)s1 | . | . | . | . | 0.5% | .
N#CC(c1nc2ccccc2nc1N1CCCC1)S(=O)(=O)c1ccccc1 (stereo unspecified) | 25.5% | -4.4% | 20.6µM* | ? | 1.7% | -8.2%
COc1ccc(C(=O)c2ccc(OC)c(OC)c2)cc1OC | 12.3% | 5.7% | i | i | -0.8% | -7.5%
O=c1cnc2cnc(Oc3cccc(Cl)c3)nc2n1C1CC1 | . | . | . | . | -1.0% | .
COc1cc(=O)n2c(c1C(=O)N(C)Cc1nccs1)CCN(Cc1c(F)ccc(F)c1F)CC2 | . | . | . | . | 0.4% | .
COc1ccc2c(c1)CCC1(C)CC(=O)C(Br)=C21 (stereo unspecified) | . | . | 6.51µM* | ? | -1.8% | .
O=C(Cn1cnc2c(cnn2-c2ccc(F)cc2)c1=O)N1CCCc2ccccc21 | 0.3% | 0.1% | 2.91µM* | ? | 2.3% | -3.7%
Cc1cccc(C(=O)Nc2ccc3nc(SCC(=O)N4CCCC4)sc3c2)c1 | . | . | . | . | -0.4% | .
CNc1ccc(Br)cc(C(=O)/C=C/c2cccc(OC)c2)c1=O | 18.4µM* | ? | ? | ? | 1.3% | -7.8%
COc1ccc(OC)c(NC(=O)c2c(NCc3cccs3)sc3c2CCCCC3)c1 | . | . | i | i | 0.4% | .
COc1cc(OC)c(OC)cc1/C=C1\CC(C)C/C(=C\c2cc(OC)c(OC)cc2OC)C1=O (stereo unspecified) | 16.4µM* | ? | i | ? | -3.4% | ?
CCC1Oc2ccc(C)cc2N(CC(=O)N(Cc2ccc3c(c2)OCO3)CC2CCCO2)C1=O (stereo unspecified) | 7.2% | -1.5% | 6.51µM* | i | 14.8%[38.3 µM] | .
O=c1[nH]c2ccccc2nc1C(F)(F)F | -1.9% | ? | i | i | -0.1% | 0.0%
O=c1c2ccccc2nc2c3ccccc3c3nncn3n12 | 0.5% | 0.2% | 7.31µM* | ? | 14.9% | -2.0%
O=C(O)C1C2CCC(C2)C1C(=O)NCCC1=CCCCC1 (stereo unspecified) | -4.3% | 0.517µM* | i | i | 3.7% | 0.3%
CCc1cc(-c2n[nH]c(=S)n2CC)cs1 | 5.3% | -0.4% | ? | ? | -0.1% | -4.2%
NS(=O)(=O)c1ccc(N2N=C(c3ccc(Br)cc3)CC2c2ccc(F)cc2)cc1 (stereo unspecified) | 1.84µM* | ? | ? | ? | -2.4% | -0.8%
Cc1ccccc1CN1c2ccccc2S(=O)(=O)c2ccccc21 | . | . | i | i | 1.9% | .
O=C(Nc1ccc(F)cc1F)c1cc(CN2CCOCC2)on1 | . | . | i | i | -0.8% | .
O=C(CN1CCN(S(=O)(=O)c2ccc(Br)cc2)CC1)N/N=C/c1ccc(Cl)c([N+](=O)[O-])c1 | 16.4µM* | 0.9% | i | i | -2.9% | -7.1%
C=CCNC(=O)/C(C#N)=C/c1c(N(Cc2ccccc2)Cc2ccccc2)nc2ccccn2c1=O | 5.4% | 20.1% | 18.4µM* | i | 1.1% | 6.8%
O=C(/C=C/c1ccc2c(c1)OCO2)Nc1nncs1 | ? | -13.8% | i | 5.8µM* | 4.4% | -1.5%
Cc1ccsc1C(=O)C1CCCN(Cc2cccn2-c2ccc(Cl)cn2)C1 (stereo unspecified) | ? | 18.4µM* | ? | i | ? | -4.6%
CCOC(=O)NC(=O)/C(C#N)=N\Nc1cccc(Cl)c1 | ? | -10.9% | i | ? | 15.8µM* | 2.2%
CCOC(=O)c1cc(-c2ccc(OC)cc2)n(CCC(=O)NC2CCCCC2)c1C | . | . | . | . | 1.7% | .
SMILES | MCF10A rerep | SW480 rereplic | KB-V1 MDR tox | KB-3-1 tox | PINK1 modulator | PTAP TSG101 blk
CCOc1ccc(NC(=O)c2ccco2)c([N+](=O)[O-])c1 | 23.1% | ? | i | i | 8.5% | -1.8%
CN(c1ncnc2c1c(-c1ccccc1)cn2-c1ccc(F)cc1)C1CCCCC1 | . | . | . | . | 0.0% | .
Cc1cccc(Nc2nc(N)c([N+](=O)[O-])c(N3CC(C)OC(C)C3)n2)c1 (stereo unspecified) | 0.5% | -9.3% | i | ? | 1.2% | -1.6%
CC(C)C(NC(=O)CSc1ccc(Cl)cc1)C(C)C | 25.9µM* | -0.6% | ? | i | 3.6%[38.3 µM] | -6.8%
COc1ccc(OC)c(NC(=O)c2cc3ccccc3o2)c1 | -1.1% | 12.8% | i | i | 0.9% | -12.0%
CSc1cccc(-n2nnc(-c3nsc(NC(=O)c4cccs4)n3)c2C)c1 | . | . | i | i | 19.6% | .
CCOC(=O)c1ccc2ncc(C(=O)OCC)c(NCCN(C)C)c2c1 | 7.0% | -12.5% | i | i | 2.6% | -4.5%
O=C1/C(=C/c2ccccc2)SC(=S)N1C1CCS(=O)(=O)C1 (stereo unspecified) | ? | -8.2% | i | ? | 3.4% | -3.7%
O=C(NC(=S)N1CCN(c2ccc([N+](=O)[O-])cc2Cl)CC1)c1ccco1 | -2.3% | 22.2% | 20.6µM* | i | 1.0% | 0.5%
Cc1ccc(S(=O)(=O)C(CNC(=O)C(=O)NCCc2ccc(Cl)cc2)c2cccs2)cc1 (stereo unspecified) | . | . | i | i | 7.4% | .
CC(C)C(=O)N1CCN(c2nc(-c3ccccc3)c3c(c2C#N)CCCC3)CC1 | 18.4µM* | ? | ? | i | -6.7%[38.3 µM] | -3.6%
CC/C(=N/Nc1cccc(Cl)c1)c1cnnc(SC)n1 | 24.1% | 8.1% | i | ? | 20µM* | 0.6%
CC(C)CCC[C@@H](C)[C@H]1CC[C@H]2[C@@H]3CC[C@@H]4C[C@H](O)CC[C@]4(C)[C@H]3CC[C@]12C | 1.3% | 4.8% | . | . | . | .
CCNc1ccc(Br)cc(C(=O)/C=C/c2ccc3c(c2)OCO3)c1=O | 18.4µM* | ? | i | i | -0.4% | 5.7%
